The results in this text go back to ChEMBL document CHEMBL1961873, “Compounds: GSK PKIS; Assays: Nanosyn kinase panel” (2012).

Each structure is given as a SMILES string. “And” between values parts separate entries of the source, which are not always exact repeats. Equal values may be shown once.

The term inhibition denotes the change of the read-out against control, counted positive when it falls.
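Note: values are mean inhibition of PDK1.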

This test has as its target T1, 3-phosphoinositide-dependent protein kinase 1 (Homo sapiens) (UniProt O15530).
T1 sequence (whole entry): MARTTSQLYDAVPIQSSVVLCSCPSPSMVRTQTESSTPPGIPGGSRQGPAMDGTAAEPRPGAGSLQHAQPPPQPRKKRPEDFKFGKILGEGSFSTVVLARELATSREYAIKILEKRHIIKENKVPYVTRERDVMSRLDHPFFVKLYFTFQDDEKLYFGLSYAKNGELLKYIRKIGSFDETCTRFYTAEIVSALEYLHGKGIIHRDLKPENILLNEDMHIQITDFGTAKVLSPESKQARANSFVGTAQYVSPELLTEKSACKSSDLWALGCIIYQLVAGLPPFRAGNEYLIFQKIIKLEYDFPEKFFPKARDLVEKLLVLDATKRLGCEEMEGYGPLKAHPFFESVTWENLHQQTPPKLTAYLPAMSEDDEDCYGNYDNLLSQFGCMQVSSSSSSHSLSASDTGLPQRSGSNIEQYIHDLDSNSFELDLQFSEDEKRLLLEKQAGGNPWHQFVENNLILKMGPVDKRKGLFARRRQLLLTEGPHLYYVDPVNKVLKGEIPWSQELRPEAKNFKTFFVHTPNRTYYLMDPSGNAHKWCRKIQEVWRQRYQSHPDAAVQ
To be noted: at 0.1 µM.
Regarding `Cn1c(-c2nonc2N)nc2cnccc21`, the inhibition came to 4.21%.

Regarding `CS(=O)(=O)CCNCc1ccoc1-c1ccc2ncnc(Nc3ccc(OCc4ccccc4)cc3)c2c1`, the inhibition was determined as 1.23%.

Consider `CN1CCN(Cc2ccc(-c3cc4ncnc(Nc5ccc(OCc6cccc(F)c6)c(Cl)c5)c4s3)o2)CC1`, for which the inhibition is 14.8% and 0.07%.

As for `CC(C)c1ccc(-c2cc(-c3c[nH]nc3-c3ccccn3)ccn2)cc1`, the inhibition was determined as 1.17%.

For the compound `Nc1ncnc2occ(-c3ccc(NC(=O)Nc4cc(C(F)(F)F)ccc4F)cc3)c12`, the inhibition was 2.41% and -0.72%.

Regarding `COc1ccc2ncn(-c3cc(O[C@H](C)c4ccccc4C(F)(F)F)c(C(N)=O)s3)c2c1`, the inhibition was determined as 0.59%.

For the compound `N#Cc1cccc(Nc2ncc(-c3ccccc3)o2)c1`, the inhibition was determined as 0.43%.

For `CS(=O)(=O)Nc1ccc(-c2ccc3c(NC(=O)C4CC4)n[nH]c3c2)cc1`, the inhibition worked out at 2.46%.

Consider `Cc1nnc(-c2cccc(-c3ccc(C(=O)NCC4CC4)cc3)c2)o1`, for which the inhibition came out at 2.18%.

For the compound `CC1(C)CC(n2cnc(-c3ccc(F)cc3)c2-c2ccnc(N)n2)CC(C)(C)N1`, the inhibition came to 0.82%.

On to `CC1=C(C(=O)Nc2ccc3[nH]nc(C)c3c2)C(c2ccc(C(F)(F)F)cc2)CC(=O)N1` (stereo not given), for which the inhibition was 1.14%.

Consider `NC(=O)c1ccc2c(-c3ccnc(NCCCO)n3)c(-c3ccc(F)cc3)nn2c1`, for which the inhibition stood at 2.05%.

On to `COc1cc(N2CCN(C(C)C)CC2)ccc1Nc1nc(Nc2cccc3ncccc23)c2cc[nH]c2n1`, for which the inhibition was -0.4%.

On to `FC(F)(F)CNc1nccc(-c2cnn3ncccc23)n1`, for which the inhibition was -1.1%.

For `CCN1CCC(C(=O)Nc2n[nH]c3nnc(-c4cccc(F)c4F)cc23)CC1`, the inhibition was -0.53%.
